Laboratory results from PubChem BioAssay AID720706 (Broad Institute, 2013).
Values joined by “and” are separate entries in the source; they are usually repeats but may differ in a detail not shown here. Identical values can stand only once. The whole screen tested about 350,000 compounds, of which about 5,500 (1.6%) were called active.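 The calls were made as follows: active = significant combined selectivity score with lowered wild-type GFP, culture density cut under 30%, mutant RFP and density less affected; inactive = any of these conditions unmet.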 Shown is part of a subset that was picked to be rich in actives.

Assay: reduced GFP signal of wild-type E. coli, primary screen, bacterial rRNA inhibitor project, GFP/RFP fluorescence, OD600, single point (AID 720706)
Details: E. coli WT GFP vs humanized-ribosome RFP mutants, 24 h; GFP signal change (wild-type ribosome): stronger effect = lower value, DMSO median 0, no signal -100; OD600 change: measured here: OD600 growth, DMSO median 0, no signal -100; RFP signal change: measured here: RFP humanized mutant strains, DMSO median 0, no signal -100, concentration not given here

Structure (SMILES) | GFP signal change (wild-type ribosome) | OD600 change | RFP signal change
O=C(NCCNc1ccccc1[N+](=O)[O-])c1ccccc1F | -8.66% (inactive) | 7.69% | -6.27%
O=C(NCC[C@@H]1CC[C@@H](NC(=O)c2ccccc2F)[C@H](CO)O1)c1ccc2c(c1)OCO2 | 0.211% (inactive) | 0.175% | -1.31%
O=C(NCCS(=O)(=O)N1CCN(c2ccccc2)CC1)c1ccco1 | -1.63% (inactive) | -7.54% | -1.71%
Nc1ccn([C@@H]2O[C@H](C(=O)N[C@H]3CCCCNC3=O)[C@@H](O)[C@H]2O)c(=O)n1 | 23% (inactive) | 2.48% | 2.71%
O=C(c1cccc(F)c1)N1C[C@H]2[C@@H](c3ccccc31)[C@@H](CO)N2C(=O)Cc1ccccc1 | 2.22% (inactive) | 9.86% | -2.34%
Cc1ccc(S(=O)(=O)Nc2ccc3c(c2)C(=O)N([C@@H](C)CO)C[C@@H](C)[C@@H](CN(C)Cc2ccc(C(=O)Nc4ccccc4N)cc2)O3)cc1 | -3.29% (inactive) | -1.98% | 14%
COc1ccc2c3c(n(C)c2c1)[C@@H](CO)N(C(=O)Nc1ccccc1F)CC31CCN(C(=O)c2ccccc2F)CC1 | -2.62% (inactive) | -3.48% | -0.298%
C[C@H](CO)N1C[C@H](C)[C@H](CN(C)Cc2ccccc2)OCCCC[C@H](C)Oc2ccc(NC(=O)CCC(F)(F)F)cc2C1=O | -1.2% (inactive) | -5.79% | -1.47%
C=CCNC(=S)N1CCc2[nH]c3ccccc3c2C1 | 1.71% (inactive) | -2.66% | 1.19%
Cc1cc(C)n2nc(SCC(=O)NC(=O)NCc3ccco3)nc2n1 | 24.5% (inactive) | 11.7% | -0.644%
CN(C)C(=O)c1cccc(-c2ccc(C3[C@H]4CNC[C@@H]3N4C(=O)Nc3ccccc3F)cc2)c1 (stereo partly specified) | 0.866% (inactive) and 2.44% (inactive) | -5.13% and 4.05% | -2.14% and 0.208%
Cc1ccc(C)c(NC(=O)NNC(=O)c2ccc3ccccc3c2O)c1 | 7.08% (inactive) | 7.28% | -0.547%
Cc1nc2nc[nH]n2c(=O)c1C/C=C/c1ccccc1 | -22.4% (active) | 1.36% | -5.82%
O=C(C[C@@H]1CC[C@H]2[C@@H](COC[C@H](O)CN2C(=O)Nc2ccccc2)O1)NCCc1ccncc1 | 6.3% (inactive) | 12.9% | -0.44%
C[C@H]1CN([C@@H](C)CO)C(=O)c2cccc(NC(=O)c3ccncc3)c2O[C@@H]1CN(C)C | 2.69% (inactive) | 14.6% | -0.879%
O=C(CC1CC1)N1[C@@H](CO)[C@@H](c2ccccc2)C12CN(S(=O)(=O)c1ccccc1)C2 | -0.794% (inactive) | 0.08% | 4.17%
COc1ccc(NS(=O)(=O)c2cccc(C(=O)NCCc3ccc(S(N)(=O)=O)cc3)c2)cc1 | -0.729% (inactive) | -4.13% | 2.24%
O=C(c1cccs1)N(Cc1cc2ccccc2[nH]c1=O)CC1CCCO1 (stereo unspecified) | -0.275% (inactive) | -2.27% | -1.32%
Cc1ccc(C(=O)NCC(=O)OCC(=O)Nc2cccc(S(=O)(=O)N3CCCC3)c2)cc1C | -20.9% (active) | -2.78% | -2.48%
COc1ccc(OC)c(CN2CCN(C(=O)CNC(=O)c3cc(C)cc(C)c3)CC2)c1 | 4.96% (inactive) | -6.51% | 0.577%
CCOC(=O)CSC1=C(C#N)C(c2ccco2)C(C(=O)OCc2ccccc2)=C(C)N1 (stereo unspecified) | -26.5% (active) | -14.3% | -3.21%
OCc1ccc(OCCCOc2cccc3cccnc23)cc1 | -10.7% (inactive) | -8.81% | -4.97%
O=C(NN=Cc1ccccc1O)NN=Cc1ccccc1O | -15.2% (inactive) | -34.3% | -9.61%

Structure (SMILES) | GFP signal change (wild-type ribosome) | OD600 change | RFP signal change
CC(C)(C)[S@](=O)N1Cc2cc(C(=O)N[C@@H]3CCN(Cc4ccccc4)C3)nc(-c3cccc(-c4ccncc4)c3)c2[C@@H]1CCO | 1.13% (inactive) | 9.43% | -4.39%
CC(/C=N/NC(=O)c1cc(-c2ccc3ccccc3c2)n[nH]1)=C\c1ccco1 | -18.4% (active) | -4.31% | 6.39%
O=C(C[C@H]1C[C@H]2c3cc(NC(=O)C4CCOCC4)ccc3O[C@H]2[C@@H](CO)O1)NCC1CC1 | 2.89% (inactive) | 8.38% | -2.18%
FC(F)(F)Oc1ccc(NC(=S)NCc2ccccc2)cc1 | -56.8% (inactive) | -77.1% | -19.9%
CCN(CC)CCN(C(=O)c1ccc2c(c1)CCCC2)c1nc2c(OC)cccc2s1 | -52.2% (inactive) | -75.4% | -16.6%
COC(=O)c1c(C)cc(O)c(C)c1O | -0.355% (inactive) | 5.33% | 0.38%
OC[C@@H]1CN(Cc2ccc(-c3ccccc3)cc2)C[C@H](n2cnc3c(NC4CCCC4)ncnc32)O1 | -21.9% (active) | -14.8% | -2.32%
CCn1c2ccccc2c2cc(NC(=O)COC(=O)c3cc(S(=O)(=O)N4CCCCC4)ccc3Cl)ccc21 | 10.5% (inactive) | 8.82% | 4.22%
C[C@@H]1CCCCO[C@H](CN(C)C(=O)NC2CCCCC2)[C@H](C)CN([C@@H](C)CO)C(=O)c2cc(NC(=O)C3CCCCC3)ccc2O1 | -5.13% (inactive) | -0.493% | -3.14%
COc1ccc(-n2c(SCC(=O)NCc3ccco3)nnc2-c2c[nH]c3ccccc23)cc1 | -0.435% (inactive) | -16.1% | 3.4%
CCCNC(=O)C[C@@H]1CC[C@H]2[C@@H](COc3ccc(NC(=O)C4CCCC4)cc3C(=O)N2C)O1 | 2.97% (inactive) | 3.62% | 0.145%
CCn1c(CNC(=O)c2cc(OC)c(OC)c(OC)c2)cc2cc(C)ccc21 | 15.4% (inactive) | 1.59% | -1.24%
O=C(N/N=C/c1cc(Br)c(O)c([N+](=O)[O-])c1)C(O)(c1ccccc1)c1ccccc1 | -13.8% (inactive) | -17.8% | -3.16%
Cc1cc2c(cc1C)[n+](C)cn2CC(O)COCC1CC=CCC1 (stereo unspecified) | -29.3% (active) | -16.1% | 3.07%
Cc1ccc(F)c(NC(=O)CCOc2ccccc2C)c1 | -19.4% (active) | -1.12% | 1.17%
CC(=O)C(CC(=O)N1CCCC1)C(=O)Nc1ccc(Cl)cc1 (stereo unspecified) | 1.69% (inactive) | 9.42% | 0.378%
Cc1[nH]c2ccc(C(=O)N3CCN(C)CC3)cc2c1C | 6.6% (inactive) | 11% | 3.29%
C[C@@H]1CN(C)C(=O)c2cccc(N(C)C)c2O[C@H]1CN(C)S(C)(=O)=O | 0.02% (inactive) | -2.43% | -4.17%
O=C(N/N=C/c1ccc(OCc2ccccc2)cc1)c1ccc(O)cc1 | -18.6% (active) | 6.25% | 7.26%
C[C@H]1CN([C@@H](C)CO)C(=O)c2cc(C3=CCCC3)cnc2O[C@H]1CN(C)C(=O)Nc1ccc(F)cc1 | -0.884% (inactive) | 7.11% | -0.613%
CCOc1ccc(C2C3=C(CCCC3=O)N(CC(=O)O)C3=C2C(=O)CCC3)cc1 | 17.4% (inactive) | 6.44% | -0.227%
CCC(=O)Nc1ccc2c(c1)C(=O)N(C)[C@@H]1CC[C@H](CC(=O)NCCc3ccncc3)O[C@@H]1CO2 | 2.16% (inactive) | 15.1% | -1.34%
O=S(=O)(N[C@@H]1CC[C@H](CCn2cc(C3(O)CCCC3)nn2)O[C@@H]1CO)c1ccc(Cl)cc1 | 1% (inactive) | -3.78% | -2.53%

Structure (SMILES) | GFP signal change (wild-type ribosome) | OD600 change | RFP signal change
S=C(c1ccc(-c2ccccc2)o1)N1CCCCC1 | -28.2% (active) | -14.7% | -0.16%
COc1ccc2c3c([nH]c2c1)[C@H](CO)N(C(=O)C1CCC1)CC31CCN(Cc2cccc(F)c2)CC1 | -1.74% (inactive) | -5.93% | 3.15%
O=C(NCc1nnnn1-c1ccc(Cl)cc1)c1ccc([N+](=O)[O-])o1 | -23% (active) | 2.62% | -4.79%
Cc1nn(C)c(C)c1S(=O)(=O)N1CCC(CO)(Cc2ccc(Cl)cc2)CC1 | -22% (active) | -16.9% | 0.06%
CCOC(=O)C1=C(N)N(c2ccc(C)cc2)C2=C(C(=O)CCC2)C1c1cccs1 (stereo unspecified) | -21.7% (active) | -17.5% | 0.496%
COc1ccc2c3c(n(C)c2c1)[C@@H](CO)N(C(C)=O)CC31CCN(Cc2ccc(Cl)cc2)CC1 | -1.69% (inactive) | -3.51% | 1.83%
C[C@H]1CN([C@@H](C)CO)C(=O)Cc2cc(NC(=O)NC3CCCCC3)ccc2O[C@@H]1CN(C)Cc1ccc(Oc2ccccc2)cc1 | 1.65% (inactive) | 0.966% | -0.931%
COc1ccc(C(C)(O)c2nc(-c3ccc(C)c(C)c3)cs2)cc1 (stereo unspecified) | -26.3% (inactive) | -43.5% | 0.438%
Cc1ccc(CNC(=O)Cc2cn(C)c3ccccc23)cc1 | -9.46% (inactive) | -8.64% | 3.4%
COc1ccc2c3c(n(C)c2c1)[C@H](CO)N(C(C)=O)CC31CN(Cc2ccc(Cl)cc2)C1 | -5.13% (inactive) | -14.3% | 1.56%
CCCNC(=O)N(C)C[C@@H]1Oc2ncc(C#CCc3ccccc3)cc2C(=O)N([C@@H](C)CO)C[C@H]1C | 2.5% (inactive) | -2.83% | -0.346%
COc1ccc(CN(C)C[C@H]2Oc3ccc(NS(=O)(=O)c4ccc(Cl)cc4)cc3CC(=O)N([C@@H](C)CO)C[C@H]2C)cc1 | -45.9% (active) | -36.8% | -1.42%
Cc1ccc(NC(=S)NC(NC(=O)Cc2cccc3ccccc23)C(Cl)(Cl)Cl)cc1 (stereo unspecified) | 2.41% (inactive) | 7.34% | 6.73%
CCC(=O)N1C[C@@H](C)[C@H](OC)CN(C)C(=O)c2ccc(NC(=O)c3cc(C)on3)cc2OC[C@H]1C | 0.768% (inactive) | 1.75% | -1.23%
CC1(C(=O)O)CCC(C(=O)Nc2ccc(Cl)c(Cl)c2)C1(C)C (stereo unspecified) | -23.4% (active) | -16.1% | -7.62%
N#Cc1ccc(CSc2ncccn2)cc1 | -4.06% (inactive) | -1.11% | -0.806%
COc1ccc(CN2[C@H](CO)[C@@H]3c4ccccc4N(C(=O)C4CC4)C[C@@H]32)cc1 | -9.79% (inactive) | -9.13% | -1.21%
CCC(=O)N(C)C[C@H]1Oc2cc(/C=C/c3ccccc3)ccc2S(=O)(=O)N([C@H](C)CO)C[C@@H]1C | -13.8% (inactive) | -24.1% | 1.56%
COc1ccc(CNC(=O)/C(C#N)=C/c2cccc(OC)c2OC)cc1 | -12.3% (inactive) | -6.5% | 1.12%
Cn1cnc(S(=O)(=O)N2C[C@@H](O)COC[C@H]3O[C@H](CC(=O)N4CCN(c5ccccc5)CC4)CC[C@@H]32)c1 | 9.71% (inactive) | 22% | -0.0733%
O=C(c1ccncc1)N1CC(=O)N2[C@H](C1)[C@@H](c1ccc(C#CCC3CCCC3)cc1)[C@@H]2CO | -32.1% (inactive) | -56.8% | 7.12%
